The record followed here is PubChem BioAssay.

Calls of active or inactive are those of the source.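 Rule for the calls, unless noted: active = mean inhibition above 46.5%, the solvent-only control mean plus 3 SD; inactive = the rest.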

Assay [1] has as its system transactivating tegument protein VP16 (Human herpesvirus 1). Put plainly: compounds suppressing VP16-driven luciferase signal – cell-based, luminescence, single concentration, counter-screen for SRC2 inhibitor project (AID 652007; in the data active = inhibition above about 36%). As to conditions: cell-based VP16 transactivation luciferase reporter, at 8.9 µM, hits give high values.
The target of assay [2] is Nuclear receptor coactivator 2 (Homo sapiens) (UniProt Q15596). The assay can be described thus: inhibition of GAL4-SRC2 driven luciferase expression – cell-based, luminescence, HEK293, triplicate, confirmation (AID 652008).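 Note: 0% = DMSO-treated cells and 100% = Gossypol at 36 µM.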 Conditions: HEK293 GAL4-SRC2 luciferase reporter, at 8.9 µM, hits give high values.
Chain of Nuclear receptor coactivator 2 (Homo sapiens) (Q15596 whole entry, looked up, the tested form may be a part): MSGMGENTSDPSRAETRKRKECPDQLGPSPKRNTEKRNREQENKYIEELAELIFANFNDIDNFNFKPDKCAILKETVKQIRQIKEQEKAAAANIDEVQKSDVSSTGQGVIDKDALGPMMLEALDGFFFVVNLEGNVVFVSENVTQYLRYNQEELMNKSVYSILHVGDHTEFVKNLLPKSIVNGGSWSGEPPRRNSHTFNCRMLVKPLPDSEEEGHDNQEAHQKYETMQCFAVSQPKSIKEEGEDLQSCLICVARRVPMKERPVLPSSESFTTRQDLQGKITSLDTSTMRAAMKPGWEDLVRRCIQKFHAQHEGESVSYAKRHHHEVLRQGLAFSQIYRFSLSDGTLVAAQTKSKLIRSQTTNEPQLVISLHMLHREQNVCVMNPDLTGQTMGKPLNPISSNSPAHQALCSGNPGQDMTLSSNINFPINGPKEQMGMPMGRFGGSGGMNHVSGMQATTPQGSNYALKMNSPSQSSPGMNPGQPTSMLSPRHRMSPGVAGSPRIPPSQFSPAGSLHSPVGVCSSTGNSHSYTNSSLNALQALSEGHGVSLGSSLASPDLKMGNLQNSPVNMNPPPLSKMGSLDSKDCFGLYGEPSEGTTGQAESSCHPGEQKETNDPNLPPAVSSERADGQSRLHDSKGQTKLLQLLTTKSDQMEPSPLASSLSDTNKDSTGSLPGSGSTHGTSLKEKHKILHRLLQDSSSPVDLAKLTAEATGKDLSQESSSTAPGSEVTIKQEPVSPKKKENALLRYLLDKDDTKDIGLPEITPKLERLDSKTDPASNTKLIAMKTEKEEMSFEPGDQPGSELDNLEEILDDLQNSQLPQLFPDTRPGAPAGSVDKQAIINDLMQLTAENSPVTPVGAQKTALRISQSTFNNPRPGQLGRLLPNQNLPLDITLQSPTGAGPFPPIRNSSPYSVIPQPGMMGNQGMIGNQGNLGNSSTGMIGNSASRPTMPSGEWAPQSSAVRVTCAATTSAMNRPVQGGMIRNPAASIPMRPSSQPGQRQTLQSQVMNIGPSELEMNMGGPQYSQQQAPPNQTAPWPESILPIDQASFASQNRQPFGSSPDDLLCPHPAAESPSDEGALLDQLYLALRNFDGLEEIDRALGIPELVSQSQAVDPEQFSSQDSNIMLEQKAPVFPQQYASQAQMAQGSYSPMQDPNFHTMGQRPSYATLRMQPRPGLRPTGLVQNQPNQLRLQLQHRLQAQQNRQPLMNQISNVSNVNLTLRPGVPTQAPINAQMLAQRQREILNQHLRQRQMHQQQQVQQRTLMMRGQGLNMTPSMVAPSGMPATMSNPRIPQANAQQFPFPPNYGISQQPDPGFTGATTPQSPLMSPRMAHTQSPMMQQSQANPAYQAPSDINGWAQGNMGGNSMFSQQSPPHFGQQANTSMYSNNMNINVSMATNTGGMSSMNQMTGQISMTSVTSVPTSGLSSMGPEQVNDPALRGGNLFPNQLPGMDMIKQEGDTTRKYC

As for `O=C(Nc1nc2cc3c(cc2s1)OCCO3)c1ccco1`, the inhibition in assay [1] was 24.9% (inactive); in assay [2], 56.3% (active).

On to `COc1ccc(NC(=O)NCc2ccccc2F)cc1OC`, for which the results for the inhibition in assay [1] and in assay [2] were -0.66% (inactive) and -17.2% (inactive), respectively.

Consider `CC(=O)c1ccc(OCCCC(=O)Nc2ccc(C)c(S(=O)(=O)N3CCCCC3)c2)cc1`, for which the figures for the inhibition in assay [1] and in assay [2] were -1.11% (inactive) and -2.06% (inactive), respectively.

For the compound `Cc1cc(Br)ccc1NC(=O)CN(C)C(=O)C1CCN(c2ncnc3sc(C)c(C)c23)CC1`, the inhibition in assay [1] was 12.9% (inactive); in assay [2], 23% (inactive).

In the case of `COc1ccc(CN2C(=O)C(CC(=O)NCCN3CCOCC3)CC(C(=O)N(C(C)C)C(C)C)=C2C)cc1` (stereo unspecified), the values for the inhibition in assay [1] and in assay [2] were 0.37% (inactive) and -36.3% (inactive), respectively.

As to `CCn1c(=O)c2c(cnn2C)c2ccccc21`, the inhibition in assay [1] was 25.8% (inactive); in assay [2], 50.6% (active).

On to `Nn1c(SCC(=O)Nc2cc(C(F)(F)F)ccc2Cl)nncc1=O`, for which the inhibition in assay [1] was 3.78% (inactive); in assay [2] it was -1.26% (inactive).

As to `CC(C)(CO)CNC(=O)CCc1nnc(-c2ccc(-c3ccccc3)cc2)o1`, the inhibition in assay [1] is 0.83% (inactive); in assay [2], -13.5% (inactive).

`Nc1ccc2oc(-c3cccc4ccccc34)nc2c1`: the results for the inhibition in assay [1] and in assay [2] were 38.3% (active) and 48.8% (active), respectively.

In the case of `O=S(=O)(O)Sc1ccccc1`, the inhibition was -0.6% (inactive) in assay [1] and 4.75% (inactive) in assay [2].

In the case of `CC(C)(c1ccc(O)cc1)c1ccc(O)c(C(=O)O)c1`, the results for the inhibition in assay [1] and in assay [2] were -8.08% (inactive) and -5.54% (inactive), respectively.

As to `COC(=O)C1Cc2ccccc2CN1C(=O)CCl` (stereo unspecified), the inhibition in assay [1] was 27.7% (inactive); in assay [2] it was 33.2% (inactive).

Turning to `COc1ccc(S(=O)(=O)N2CCC(C(=O)c3ccc4c(c3)OCCO4)CC2)cc1`, the inhibition in assay [1] is -0.72% (inactive); in assay [2], -0.4% (inactive).

Regarding `CC1CCc2nc(N)c(C#N)c(-c3cccn3C)c2C1` (stereo unspecified), the inhibition in assay [1] is 15.5% (inactive); in assay [2], 15.7% (inactive).

As to `Nc1nonc1-n1nnc(C(=O)N/N=C/c2ccccc2Br)c1CN1CCCC1`, the inhibition was -7.5% (inactive) in assay [1] and -12.4% (inactive) in assay [2].

Take `Cc1cc(C)n(CCC(=O)N/N=C/c2c(O)ccc3ccccc23)n1`: the values for the inhibition in assay [1] and in assay [2] were 5.98% (inactive) and 17.2% (inactive), respectively.

Take `O=C(O)COc1ccc(-c2nccc(-c3ccccn3)n2)cc1`: the inhibition in assay [1] is 20.4% (inactive); in assay [2] it was 79.1% (active).

As for `COc1ccc(NC(=O)c2cccc(N3C(=O)c4cccc([N+](=O)[O-])c4C3=O)c2)cc1`, the results for the inhibition in assay [1] and in assay [2] were -32.3% (inactive) and -27.1% (inactive), respectively.

Regarding `Cc1ccc(C)c(N2CCN(C(=O)c3ccc4c(c3)c(C)c(C)n4C)CC2)c1`, the inhibition is -28.6% (inactive) in assay [1] and 3.19% (inactive) in assay [2].

Take `Cc1c(CCC(=O)N[C@@H](C)C(=O)O)c(=O)oc2c(C)c3oc4c(c3cc12)CCCC4`: the inhibition in assay [1] was 25% (inactive); in assay [2], 27.4% (inactive).

Take `O=C(CSCCO)Nc1ccc(C23CC4CC(CC(C4)C2)C3)cc1`: the inhibition in assay [1] is -57.7% (inactive); in assay [2], 41.9% (inactive).

In the case of `CCC(=O)Nc1ccc(NCc2ccc(-c3ccccc3)cc2)cc1`, the results for the inhibition in assay [1] and in assay [2] were 20.7% (inactive) and 17.8% (inactive), respectively.

As to `O=C(c1ccc(NS(=O)(=O)c2cccc(F)c2)cc1)N1CCCCC1`, the figures for the inhibition in assay [1] and in assay [2] were -7.22% (inactive) and -9% (inactive), respectively.

In the case of `COC(=O)c1ccc(CSc2nc3sc(C)c(C)c3c(=O)[nH]2)cc1`, the figures for the inhibition in assay [1] and in assay [2] were -20.1% (inactive) and -17.4% (inactive), respectively.

For the compound `O=C(OC12CCCN(C1)/C(=C/c1ccncc1)C2)c1ccc(Cl)cc1` (stereo unspecified), the figures for the inhibition in assay [1] and in assay [2] were -7.98% (inactive) and 25.9% (inactive), respectively.

Consider `Cn1nnnc1Sc1ncnc2scc(-c3cccc(F)c3)c12`, for which the inhibition is 7.55% (inactive) in assay [1] and 38.1% (inactive) in assay [2].

For the compound `CCCc1ncc(CN2CCC(C(=O)Nc3cccc(-c4cscn4)c3)CC2)cn1`, the inhibition in assay [1] was 12.2% (inactive); in assay [2], 15.5% (inactive).

`CCCN(CCC)Cc1c(C(=O)N/N=C/CCc2ccccc2)nnn1-c1nonc1N`: the inhibition is -6.81% (inactive) in assay [1] and -9.2% (inactive) in assay [2].

As to `Cc1c(CCC(=O)N[C@@H](CCCNC(N)=O)C(=O)O)c(=O)oc2cc3oc4c(c3cc12)CCCC4`, the inhibition in assay [1] is 47.2% (active); in assay [2], 57.7% (active).

Consider `Cn1nnnc1Sc1ncnc2scc(-c3ccsc3)c12`, for which the inhibition in assay [1] was 18.3% (inactive); in assay [2] it was 45% (inactive).

As for `COc1ccc(/C=C2\SC(=S)N(CCCC(=O)NNC(=O)c3ccccc3O)C2=O)cc1`, the inhibition is 89.9% (active) in assay [1] and 93.1% (active) in assay [2].

As to `CCOC(=O)C1=C[C@@H](C(C)(C)C)N(S(=O)(=O)c2ccc(C)cc2)[C@H]1c1ccc(Cl)c(Cl)c1`, the values for the inhibition in assay [1] and in assay [2] were 7.53% (inactive) and 17.4% (inactive), respectively.

Take `C=CCN=C1NN=C(c2cc(C)n(CCOC)c2C)CS1`: the inhibition is 69.5% (active) in assay [1] and 86% (active) in assay [2].
